NALP3 yeast inh: inhibitors of NALP3 inflammasome in yeast. Yeast reconstituted NLRP3/ASC/caspase-1, beta-gal luminescence, 24 h. inhibition, % at 10 µM. 330,000 compounds, 0.39% hits;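 active = inhibition of 50% or more; inactive = inhibition below 50%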
Yeast superoxide: yeast age-related superoxide inhibition as caloric restriction mimetic; S. cerevisiae aged cells, superoxide DHE fluorescence; active compounds read low; superoxide response (% of plate mean), % at 10 µM; 330,000 compounds, 0.18% hits;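 active = superoxide response under a set limit, about three screen SD below normal, cut at about 65% in these data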;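 note: yeast aged for seven days with compound at 30 °C before DHE staining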
TIM10 inh: TIM10 yeast growth inhibition; S. cerevisiae TIM10 strain growth, BacTiter-Glo luminescence, 24 h; inhibition, % at 10 µM; 330,000 compounds, 1.4% hits;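 active = inhibition of 40% or more at the single tested concentration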;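 note: wild-type TIM10 isogenic control strain grown at permissive 25 °C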
tim23-1 inh: inhibits growth of tim23-1 mutant yeast; S. cerevisiae tim23-1 growth, BacTiter-Glo luminescence, 24 h; inhibition, % at 20 µM; 330,000 compounds, 1.3% hits; AID 463212;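 active = growth inhibition of the mutant yeast at or above 50%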;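 note: temperature-sensitive mutant grown at 25 °C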
tim10-1 inh: tim10-1 yeast growth inhibition; S. cerevisiae tim10-1 ts strain growth, BacTiter-Glo, 24 h; inhibition, % at 20 µM; 330,000 compounds, 2.2% hits;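 active = inhibition of at least 40%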;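 note: mutant grown at 25 °C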
tim10-1 confirm: tim10-1 yeast growth inhibition, confirmed; 7,400 compounds, 56% hits; inhibition, % at 20 µM; shares compounds with tim10-1 inh; S. cerevisiae tim10-1 ts strain growth, BacTiter-Glo, 24 h;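 active = inhibition of yeast growth at or above a set limit in either of two repeat tests at 20 µM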;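 note: tim10-1 mutant grown at permissive 25 °C to find synthetic lethal compounds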
TIM10 conf: confirmation of TIM10 yeast growth inhibitors; 4,600 compounds, 63% hits; shares compounds with TIM10 inh; inhibition, % at 10 µM; S. cerevisiae tim10 strain growth, BacTiter-Glo luminescence, 24 h;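 active = inhibition of yeast growth at or above a set limit in either of two replicates at 10 µM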; note: this counterscreen used the strain with wild-type TIM10
tim23-1 confirm: tim23-1 yeast growth inhibition, confirmed. S. cerevisiae tim23-1 growth, BacTiter-Glo luminescence, 24 h. 4,400 compounds, 83% hits. shares compounds with tim23-1 inh. AID 463218. inhibition, % at 20 µM;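 active = inhibition above about 39% in either of two replicate wells at 20 µM, limit read from the data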;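 note: temperature-sensitive tim23-1 mutant grown at 25 °C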
Each line names hits and unclear results; the compound was inactive in the other large screens (follow-up assays come after a bar, where shown). Sampled rows, rich in hits. Any-hit rate of the full collection: about 3.8%.

Cc1cc(N=NC(=O)c2ccccc2)ccc1O	none
CCOC(=O)/C(=C/c1ccc(OC(=O)c2ccccc2)cc1)C(C)=O	TIM10 inh 77, tim23-1 inh 89, tim10-1 inh 47 | tim10-1 confirm 64 | TIM10 conf inactive | tim23-1 confirm 53
Cn1c(NCCO)nc2c1c(=O)n(Cc1ccc(F)cc1)c(=O)n2C	none
CCOC(=O)CC1=NN(c2ccccc2)C(=O)/C1=C\c1ccc(N(C)C)cc1	TIM10 inh 51, tim23-1 inh 51, tim10-1 inh 43 | tim10-1 confirm 43 | TIM10 conf 53 | tim23-1 confirm 53
CN(C)Cc1nc2c(c(=O)[nH]1)C(C)(C)Cc1ccccc1-2	none
O=[N+]([O-])c1c(C(Cl)Cl)nn(-c2ccccc2)c1N1CCCC1	tim23-1 inh 61, tim10-1 inh 61 | tim10-1 confirm 61 | tim23-1 confirm 58
COc1ccc(C(=O)/C=C2/C(=O)Nc3ccccc32)cc1	TIM10 inh 91, tim23-1 inh 88, tim10-1 inh 84 | tim10-1 confirm 88 | TIM10 conf 80 | tim23-1 confirm 85
N/C(=N\OC(=O)CCC1CCCC1)c1cccc([N+](=O)[O-])c1	tim23-1 inh 50, tim10-1 inh 48 | tim10-1 confirm 38 | tim23-1 confirm inactive
O=S(=O)(c1ccccc1)c1ncc(C(F)(F)F)cc1Cl	tim23-1 inh 53, tim10-1 inh 46 (no result: Yeast superoxide) | tim10-1 confirm inactive | tim23-1 confirm 51
COc1cc(OC)cc(C(=O)Nc2nnc(NC(=S)Nc3ccccc3)s2)c1	none
COc1ccc(C(=O)n2nnc3ccccc32)cc1OC	none (no result: NALP3 yeast inh, TIM10 inh, tim23-1 inh, tim10-1 inh)
Cc1ccc(S(=O)(=O)NC(=NC2CCCCC2)c2ccc(F)cc2)cc1	none
CCC(Sc1ccccn1)C(=O)Nc1cccc([N+](=O)[O-])c1 (stereo unspecified)	none
CCS(=O)(=O)c1ccc(C(=O)NC2CC2)c(Cl)c1Cl	none
Cc1ccc2nc(NC(=O)CN3C(=O)NC4(CCCCC4)C3=O)sc2c1	none
Cc1[nH]nc2c1C(c1ccc(-c3ccccc3C#N)o1)C(C#N)=C(N)O2 (stereo unspecified)	tim23-1 inh 86, tim10-1 inh 56 | tim10-1 confirm 55 | tim23-1 confirm 68
O=C(/C(N=Nc1cccc([N+](=O)[O-])c1)=C(/O)c1ccc(Br)cc1)C(F)(F)F	tim23-1 inh 61.8, tim10-1 inh 61.7 | tim10-1 confirm 61.5 | tim23-1 confirm 73.1
COC(=O)c1ccccc1NC(=O)N1CCN(c2ccc(OC)cc2)CC1	none
CN(Cc1ccco1)C(=O)Cn1ncc2c([nH]c3ccccc32)c1=O	none
CCc1cccc2c1NC(=O)C21N2CCCC2C(C(=O)c2ccc3ccccc3c2)C12C(=O)Nc1ccccc12 (stereo unspecified)	TIM10 inh 69, tim23-1 inh 51, tim10-1 inh 65 | tim10-1 confirm 70 | TIM10 conf 71 | tim23-1 confirm 61
Cc1cccc(C)c1NC(=O)C(C)Sc1n[nH]c(-c2ccncc2)n1 (stereo unspecified)	none
Oc1ccc(N=Nc2ccccc2)o1	tim23-1 inh 68, tim10-1 inh 67 | tim10-1 confirm 67 | tim23-1 confirm 75
CCOc1ccc(N2C(=O)CCC2=O)cc1	none
CCCOc1ncnc2c1[nH]c1ccc(C)cc12	none
O=C(Nc1ccccc1O)/C(=C\c1ccccc1)NC(=O)c1ccccc1	none
Cc1cc(C)nc(N/N=C/c2ccccc2OCc2ccc(Br)cc2)n1	none
CCCN(CC(=O)Nc1ccccc1C)C(=O)c1nn(CC)c(=O)c2ccccc12	none
Cc1ccccc1NC(=O)NC1CCCCC1C (stereo unspecified)	none
CCOC(=O)c1ccsc1NC(=O)CCS(=O)(=O)c1ccccc1	TIM10 inh 43, tim23-1 inh 62, tim10-1 inh 54 | tim10-1 confirm 42 | TIM10 conf 38 | tim23-1 confirm 51
Oc1ccc(/C=N\Nc2cc(N3CCOCC3)nc(N3CCOCC3)n2)c(O)c1	none
COc1ccc(/C=C/C(=O)c2ccc([N+](=O)[O-])o2)cc1	TIM10 inh 70, tim23-1 inh 79, tim10-1 inh 45 | tim10-1 confirm inactive | TIM10 conf 79 | tim23-1 confirm inactive
COc1ccc(NC(=O)CCNC(=O)c2ccc([N+](=O)[O-])cc2)cc1S(=O)(=O)N1CCCCC1	none (no result: Yeast superoxide)
COc1ccc(S(=O)(=O)N2CCOCC2)cc1C(=O)N1CCCC1	none
CSc1nc2ccc(NS(=O)(=O)c3c(Cl)cccc3Cl)cc2s1	tim23-1 inh 52, tim10-1 inh 43 | tim10-1 confirm 30 | tim23-1 confirm 57
N/C(Cc1ccc([N+](=O)[O-])cc1)=N\OC(=O)c1ccc([N+](=O)[O-])cc1	TIM10 inh 84, tim23-1 inh 67, tim10-1 inh 59 | tim10-1 confirm 74 | TIM10 conf 86 | tim23-1 confirm 84
COc1ccc(NS(=O)(=O)c2cccc(C(=O)NNC(=O)c3ccc(=O)[nH]c3)c2)cc1	none
CCOC(=O)[C@@H]1[C@H]2COc3cc(OC)ccc3[C@H]2N2C(=O)N(c3ccc(C(F)(F)F)cc3)C(=O)[C@]12C	TIM10 inh 75, tim23-1 inh 84, tim10-1 inh 77 | tim10-1 confirm 84 | TIM10 conf 73 | tim23-1 confirm 86
COc1ccc(NC(=S)NCCc2ccccc2)c(C)c1	none
CC(=O)c1cccc(N(C(=O)c2ccco2)C(C(=O)NC2CCCCC2)c2ccc(C)o2)c1 (stereo unspecified)	none
CC1CCCCN1c1nc(-c2ccncc2)nc2ccccc12 (stereo unspecified)	TIM10 inh 53, tim23-1 inh 53, tim10-1 inh 47 | tim10-1 confirm 43 | TIM10 conf 41 | tim23-1 confirm 53
Fc1ccc(C2Nc3cccc4cccc(c34)N2)cc1	tim23-1 inh 57, tim10-1 inh 45 | tim10-1 confirm inactive | tim23-1 confirm 51
O=C(CNC(=O)c1ccco1)NCC(=O)OCc1ccc(F)cc1	none
C=CCOc1ccc(C(=O)/C=C2/C(=O)Nc3ccccc32)cc1	TIM10 inh 77, tim23-1 inh 88, tim10-1 inh 84 | tim10-1 confirm 86 | TIM10 conf 90 | tim23-1 confirm 77
